# Assay outcomes as filed in PubChem.
# Beta cell apopt: inhibitors of cytokine-induced beta cell apoptosis, primary screen, luminescence; INS-1E cytokine-induced death, ATP luminescence, 48 h; percent of positive-control rescue, neutral wells zero; protection from apoptosis, % (no concentration beside the values); actives 0.8% (n = 300,000); AID 435005, 2010;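 active = Every replicate reaches about 75%, or at least half do and their mean reaches it too, limit read from the data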;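 note: higher means more ATP so stronger rescue from cytokine killing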
# Mdm2 MdmX PPI: inhibitors of human Mdm2-MdmX association, primary screen, cell-based, luminescence, split luciferase, SaOS-2, uHTS; AID 485346, 2010; inhibition, % at 8 µM; SaOS-2 split-luciferase Mdm2/MdmX complementation; actives 3% (n = 330,000);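 active = inhibition of at least 50% at 8 µM in the primary screen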
# A1 inh: caspase 3/7 activation in MEF A1-2A-BIM cells, primary screen, A1 inhibitor project, cell-based, luminescence, HTS. Caspase-Glo 3/7 luminescence, 3 h; percent of clofoctol response, vehicle zero. caspase activation, % (concentration not given with the values). actives 0.066% (n = 330,000);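 active = over half of replicate activation scores above 10%, or exactly half above 10 with the replicate mean above 10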
# NTR1 agonist: agonists of human NTR1, primary screen, imaging, U2OS cells, beta-arrestin-GFP, high content; actives 0.17% (n = 330,000); NTR1-U2OS beta-arrestin-GFP spot imaging, agonist mode; Neurotensin receptor type 1 (Homo sapiens), P30989; activation, % at 20 µM;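 active = activation at or above 40% of the spot to cytoplasm intensity ratio, with at least 20 cells analyzed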
# Target sequence (P30989 whole entry, looked up): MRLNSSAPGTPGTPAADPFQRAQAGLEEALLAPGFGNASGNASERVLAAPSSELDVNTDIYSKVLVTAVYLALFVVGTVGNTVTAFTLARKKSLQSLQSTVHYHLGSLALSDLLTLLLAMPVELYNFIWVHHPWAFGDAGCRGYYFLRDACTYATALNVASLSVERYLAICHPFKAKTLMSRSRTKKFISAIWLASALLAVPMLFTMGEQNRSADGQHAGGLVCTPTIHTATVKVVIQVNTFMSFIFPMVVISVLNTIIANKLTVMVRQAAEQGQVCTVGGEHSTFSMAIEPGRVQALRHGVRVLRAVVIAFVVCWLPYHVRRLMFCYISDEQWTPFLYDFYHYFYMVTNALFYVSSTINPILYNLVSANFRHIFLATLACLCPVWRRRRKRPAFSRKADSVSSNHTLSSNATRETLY
# Jurkat NFkB inh: inhibitors of induced NF-kB luciferase reporter, primary screen, TCR NF-kB activation inhibitor project, cell-based, luminescence, uHTS. AID 435003, 2010. actives 0.53% (n = 330,000). inhibition, % at 4 µM. Jurkat, PMA/ionomycin-induced NF-kB luciferase reporter; in the data active = inhibition above about 50%
# 697 NFkB inh: inhibitors of PMA/ionomycin-induced NF-kB reporter, 697 cells, primary screen, B-cell NF-kB inhibitor project, cell-based, luminescence, uHTS | 697 B-cell NF-kB luciferase reporter, 16 h | inhibition, % at 4 µM | actives 0.33% (n = 330,000); in the data active = inhibition above about 35%
# Mdm2-MdmX conf: Mdm2-MdmX complex disruptors, retested hits, confirmation, luminescence, single concentration; shares compounds with Mdm2 MdmX PPI; Mdm2-MdmX binding, luminescent assay; inhibition, % at 8 µM; actives 55% (n = 10,000); AID 489028, 2010; in the data active = inhibition above about 40%
# Full FLuc ctr: full-length luciferase signal inhibition, confirmation, counter-screen for Mdm2/MdmX interaction inhibitor project, cell-based, single concentration, SaOS-2 | shares compounds with Mdm2 MdmX PPI | SaOS-2 full-length luciferase counterscreen, luminescence | inhibition, % at 8 µM | actives 77% (n = 6,200) | AID 504607, 2011;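 active = mean inhibition at 8 µM reaching about 37%, which flags the compound as non-specific, limit read from the data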;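 note: p53-null SaOS-2 cells with luciferase driven by a doxycycline-inducible promoter; compound on cells about two nights before reading with doxycycline added after day one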
# Hits are given with their value; 0 = inactive; - = no result shown. Hits are enriched below; roughly 3.8% of the tested compounds scored in any of these assays.
SMILES,Beta cell apopt,Mdm2 MdmX PPI,A1 inh,NTR1 agonist,Jurkat NFkB inh,697 NFkB inh,Mdm2-MdmX conf,others
COc1ccc(C(=O)c2sc(Nc3ccccc3)nc2N)cc1,-,0,0,0,0,0,-,
COc1ccccc1C/C(N)=N/OC(=O)c1ccc2c(c1)OCO2,0,78,0,0,0,0,41,Full FLuc ctr=70
CN1CCN(c2nc3ccccc3nc2C(C#N)C(=O)OC2CCCCC2)CC1 (centres undefined),0,51,0,0,0,0,0,Full FLuc ctr=84
Cc1cccc(C(=O)OCC(=O)N(CC(C)C)c2c(N)n(Cc3ccccc3)c(=O)[nH]c2=O)c1O,0,0,0,0,0,0,-,
O=C(N/N=C/c1sc2ccccc2c1O)c1ccccc1,103,68,0,0,0,0,67,Full FLuc ctr=41
COc1cc(/C=C(/C#N)c2nc3ccccc3[nH]2)ccc1OCC(=O)Nc1ccccc1C(C)C,0,100,10.0,0,0,0,79,Full FLuc ctr=52
Cc1c(CC(=O)O)c(=O)oc2cc(OCc3ccc(Br)cc3)ccc12,0,0,0,0,0,0,-,
CSCCC(=O)N1CCC(n2nccc2NC(=O)CCCc2ccccc2)CC1,0,0,0,0,0,0,-,
CCCCC1C(=O)N(c2ccccc2)N(c2ccc(O)cc2)C1=O (centres undefined),-,98.1,0,0,0,0,0,Full FLuc ctr=0
CCOC(=O)c1c(C)[nH]c(C(=O)N/N=C/c2cc([N+](=O)[O-])ccc2O)c1C,0,56.9,0,0,0,0,71.3,Full FLuc ctr=55.3
CCOC(=O)c1sc(NC(=S)NC(=O)c2ccccc2)c(C(=O)OCC)c1C,0,85,0,0,0,0,0,
Cc1ccc(/C=C2\SC(=S)N(CCCC(=O)N3CCOCC3)C2=O)cc1,0,56,0,0,0,0,0,Full FLuc ctr=0
C=CCSC(=C(C#N)C#N)c1cc2c([nH]1)CCCC2,0,81.1,0,0,0,0,0,
Cc1ccc(NC(=O)c2ccc(NCCCN3CCC(C)CC3)c([N+](=O)[O-])c2)cc1F,0,60.1,0,0,0,0,54.9,Full FLuc ctr=46.8
COc1ccc(OC)c(-c2cc(C(=O)Nc3ccc(F)cc3F)no2)c1,0,58.5,0,0,0,0,0,
O=[N+]([O-])c1ccc(O)c(/C=N/NC(=S)Nc2ccc(Cl)cc2Cl)c1,121.1,77.7,0,0,0,0,47.8,Full FLuc ctr=41.3
COC(=O)Cc1c(O)ccn(CCc2ccc(S(N)(=O)=O)cc2)c1=O,0,0,0,0,0,0,-,
COc1cc(/C=N/NC(=Nc2ccc(C)cc2)c2nc3ccccc3s2)ccc1O,0,82.8,0,0,0,0,79.5,Full FLuc ctr=50.8
Cc1csc(NC(=O)c2cc(-c3ccco3)nc3ccccc23)n1,0,0,0,0,0,0,-,
CCOc1ccc(NC(=O)Nc2cccn(Cc3ccccc3)c2=O)cc1,0,0,0,0,0,0,-,
CCOc1ccccc1-c1nc(CN2CCN(C(=O)c3ccco3)CC2)c(C)o1,0,0,0,0,0,0,-,
CC(=O)N1CCC2(CC1)C/C(=N\NC(=S)Nc1ccccc1F)c1cc(O)ccc1O2,0,67,0,0,0,0,0,Full FLuc ctr=96
COC(=O)c1ccc(N/C=C\C(=O)c2ccc3c(c2)OCO3)cc1,0,0,0,0,0,0,-,
COc1cc2c(cc1NC(=O)c1cccc(F)c1)CCCC2,0,0,0,0,0,0,-,
CN(C)c1nc(N/N=C\c2ccc(Cl)c([N+](=O)[O-])c2)nc(Nc2ccc(F)cc2)n1,0,72.4,0,0,0,0,0,
SMILES,Beta cell apopt,Mdm2 MdmX PPI,A1 inh,NTR1 agonist,Jurkat NFkB inh,697 NFkB inh,Mdm2-MdmX conf,others
COc1ccc(/C(N)=N/OC(=O)CC2CCCCC2)cc1OC,0,67,0,0,0,0,0,
COc1ccc(Cc2[nH]n3c(=O)cc(C(C)C)nc3c2-c2ccccc2)cc1,0,62,0,0,0,0,62,Full FLuc ctr=40
CCOC(=O)c1c(C)nc2sc(C(=O)Nc3ccc(OC)cc3)c(N)c2c1-c1ccc(OC)cc1,0,58.0,0,0,0,0,56.0,Full FLuc ctr=52.9
COC(=O)c1[nH]c2c(c1C)C(=O)CC(c1ccc(OC)cc1)C2 (centres undefined),0,0,0,0,0,0,-,
COc1ccc2[nH]cc(CCNC(=O)Cc3ccc(F)cc3)c2c1,0,0,0,0,0,0,-,
O=C(c1cc(-c2ccccc2)nc2ccccc12)N1CCN(c2ccccn2)CC1,-,0,0,0,0,0,-,
COc1ccc(CN(C(=O)CCC(=O)Nc2cc(C)on2)C(C(=O)NC(C)(C)C)c2cccc(OC)c2OC)cc1 (centres undefined),0,0,0,0,0,0,-,
CCN(CCCNC(=O)c1cc2c(-c3cccc(OC)c3)nn(C)c2s1)Cc1ccccc1,0,55,0,0,0,0,0,
CC1=NN(c2nc(-c3ccc(C)cc3)cs2)C(=O)C1N=Nc1ccccc1O (centres undefined),0,72.5,0,0,0,0,80.0,Full FLuc ctr=0
CCN(c1ccc(OC)cc1)c1ncnc2nc[nH]c12,0,63,0,0,0,0,66,Full FLuc ctr=36
CC(C)(O)C#Cc1ccc(C(=O)Nc2ccc3c(c2)OCO3)s1,0,0,0,0,0,0,-,
CN(CC(=O)Nc1ccc(F)c(F)c1F)C(=O)c1ccc(=O)[nH]c1,0,0,0,0,0,0,-,
CN(C)c1ccc(/C=C/c2c([N+](=O)[O-])c(=O)n(C)c(=O)n2C)cc1,-,0,-,0,0,0,-,
Cc1cccc(OC(=O)Cn2c(C(F)(F)F)nc3ccccc32)c1,0,0,0,0,0,0,-,
COc1ccc(-n2nc3c(N4CCC(C(=O)NCCc5ccccc5C)CC4)nnc(C)c3c2C)cc1,0,0,0,0,0,0,-,
CC1=C(/C=C/C(C)=C/C=C/C(C)=C\C(=O)O)C(C)(C)CCC1,0,59.6,0,0,0,0,48.8,Full FLuc ctr=45.4
O=C(c1cc(Cl)nc2ccccc12)N(Cc1nnc(-c2ccccc2Cl)o1)C1CC1,0,0,0,0,0,0,-,
